In PubChem BioAssay AID1159580 (chemical genetic matrix, 2015):
Hit rate of the full screen: of about 5,500 compounds, about 2,000 (36%) were called active. Roughly 18% stayed inconclusive and do not appear here. Rule as the data show it: active = normalized growth mostly below about 0.91 (no sharp cut-off); inconclusive = no clear call, values can overlap the other calls; inactive = mostly above about 0.92. The list shows a part of the results.

Test: chemical genetic growth profiling, strain panel (AID 1159580);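 also: tested at 20 µM; growth read once vehicle control cultures reached saturation at 30 °C; 1 = growth at the plate median or of vehicle wells; lower values mean less growth of the strain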
Settings: S. cerevisiae deletion strains, growth OD
[1] = locus YAR019C, strain CDC15, active compounds read low
[2] = locus YBL105C, strain PKC1, active compounds read low
[3] = locus YBR135W, strain CKS1, active compounds read low
[4] = locus YBR136W, strain MEC1, active compounds read low
[5] = locus YBR160W, strain CDC28, active compounds read low
[6] = locus YDL017W, strain CDC7, active compounds read low
[7] = locus YDL028C, strain MPS1, active compounds read low
[8] = locus YDL101C, strain DUN1, active compounds read low
[9] = locus YDL108W, strain KIN28, active compounds read low
[10] = locus YDL132W, strain cdc53, active compounds read low
[11] = locus YDL214C, strain PRR2, active compounds read low
[12] = locus YDR052C, strain DBF4, active compounds read low
[13] = locus YDR054C, strain cdc34, active compounds read low
[14] = locus YDR226W, strain ADK1, active compounds read low
[15] = locus YDR477W, strain SNF1, active compounds read low
[16] = locus YER123W, strain YCK3, active compounds read low
[17] = locus YER133W, strain GLC7, active compounds read low
[18] = locus YFL009W, strain cdc4, active compounds read low
[19] = locus YFL029C, strain CAK1, active compounds read low
[20] = locus YFR003C, strain YPI1, active compounds read low
[21] = locus YFR019W, strain FAB1, active compounds read low
[22] = locus YFR028C, strain CDC14, active compounds read low
[23] = locus YGR040W, strain KSS1, active compounds read low
[24] = locus YGR052W, strain FMP48, active compounds read low
[25] = locus YGR092W, strain DBF2, active compounds read low
[26] = locus YHR030C, strain SLT2, active compounds read low
[27] = locus YHR079C, strain IRE1, active compounds read low
[28] = locus YHR082C, strain KSP1, active compounds read low
[29] = locus YHR205W, strain SCH9, active compounds read low
[30] = locus YIL147C, strain SLN1, active compounds read low
[31] = locus YJL095W, strain BCK1, active compounds read low
[32] = locus YJL128C, strain PBS2, active compounds read low
[33] = locus YJL157C, strain FAR1, active compounds read low
[34] = locus YJR016C, strain ILV3, active compounds read low
[35] = locus YJR066W, strain TOR1 (second series), active compounds read low
[36] = locus YJR066W, strain TOR1, active compounds read low
[37] = locus YKL048C, strain ELM1, active compounds read low
[38] = locus YKL067W, strain YNK1, active compounds read low
[39] = locus YKL101W, strain HSL1, active compounds read low
[40] = locus YKL193C, strain SDS22, active compounds read low
[41] = locus YKL203C, strain TOR2, active compounds read low
[42] = locus YLR113W, strain HOG1, active compounds read low
[43] = locus YLR133W, strain CKI1, active compounds read low
[44] = locus YLR403W, strain SFP1, active compounds read low
[45] = locus YML070W, strain DAK1, active compounds read low
[46] = locus YMR001C, strain CDC5, active compounds read low
[47] = locus YMR205C, strain PFK2 (second series), active compounds read low
[48] = locus YMR277W, strain FCP1, active compounds read low
[49] = locus YNL006W, strain LST8, active compounds read low
[50] = locus YNL020C, strain ARK1, active compounds read low
[51] = locus YNL161W, strain CBK1, active compounds read low
[52] = locus YNL183C, strain NPR1, active compounds read low
[53] = locus YNL207W, strain RIO2, active compounds read low
[54] = locus YNL222W, strain SSU72, active compounds read low
[55] = locus YNL307C, strain MCK1 (second series), active compounds read low
[56] = locus YOL078W, strain AVO1, active compounds read low
[57] = locus YOL136C, strain PFK27, active compounds read low
[58] = locus YOR061W, strain CKA2, active compounds read low
[59] = locus YOR119C, strain RIO1, active compounds read low
[60] = locus YOR231W, strain MKK1, active compounds read low
[61] = locus YOR329C, strain SCD5, active compounds read low
[62] = locus YPL031C, strain PHO85, active compounds read low
[63] = locus YPL153C, strain RAD53, active compounds read low
[64] = locus YPL204W, strain HRR25, active compounds read low
[65] = locus YPL209C, strain IPL1, active compounds read low
[66] = locus YPL256C, strain CLN2, active compounds read low
[67] = locus YPR025C, strain CCL1, active compounds read low
[68] = locus YPR106W, strain ISR1, active compounds read low
[69] = locus YPR111W, strain DBF20, active compounds read low
[70] = strain NNK1, active compounds read low
[71] = strain TSCII, active compounds read low

Measured: normalized growth

Clc1ccccc1-c1csc(-c2ccncc2)n1
inactive: [1] 0.962 | [2] 0.966 | [3] 0.964 | [4] 0.968 | [5] 0.962 | [6] 0.964 | [7] 0.966 | [8] 0.963 | [9] 0.965 | [10] 0.966 | [11] 0.971 | [12] 0.977 | [13] 0.922 | [14] 0.966 | [15] 0.937 | [16] 0.895 | [17] 0.945 | [18] 0.942 | [19] 0.964 | [20] 0.964 | [21] 0.961 | [22] 0.96 | [23] 0.951 | [24] 1.02 | [25] 0.85 | [26] 0.946 | [27] 0.923 | [28] 1.12 | [29] 1.03 | [30] 0.962 | [31] 0.829 | [32] 0.933 | [33] 0.93 | [34] 0.964 | [35] 0.94 | [36] 1.02 | [37] 0.99 | [38] 0.974 | [39] 0.987 | [40] 0.949 | [41] 0.992 | [42] 0.969 | [43] 0.979 | [44] 0.927 | [45] 0.977 | [46] 0.963 | [47] 0.972 | [48] 0.963 | [49] 0.97 | [50] 0.965 | [51] 0.96 | [52] 1.07 | [53] 0.962 | [54] 0.965 | [55] 0.971 | [56] 0.957 | [57] 0.97 | [58] 0.99 | [59] 0.981 | [60] 0.988 | [61] 0.964 | [62] 0.918 | [63] 0.925 | [64] 0.93 | [65] 0.965 | [66] 1.03 | [67] 0.968 | [68] 0.965 | [69] 0.97 | [70] 0.97 | [71] 0.951

CN(C)C/C=C(/c1ccc(Br)cc1)c1cccnc1
inactive: locus YAL040C, strain CLN3, active compounds read low 0.964 | locus YCL061C, strain MRC1 (second series), active compounds read low 0.999 | locus YDR363W, strain ESC2, active compounds read low 0.984 | locus YER002W, strain NOP16, active compounds read low 0.992 | locus YMR307W, strain GAS1, active compounds read low 1.02 | locus YNL175C, strain NOP13, active compounds read low 0.975 | locus YNL197C, strain WHI3, active compounds read low 1 | locus YNL224C, strain SQS1, active compounds read low 1 | locus YNL322C, strain KRE1, active compounds read low 0.926 | locus YOR083W, strain WHI5 (second series), active compounds read low 0.994 | locus YPL055C, strain LGE1, active compounds read low 0.997 | locus YPL241C, strain CIN2, active compounds read low 0.998

Brc1ccc(-c2csc(-c3cccnc3)n2)cc1
active: [1] 0.879 | [8] 0.887 | [10] 0.854 | [12] 0.894 | [13] 0.847 | [14] 0.884 | [15] 0.624 | [16] 0.606 | [17] 0.561 | [18] 0.867 | [19] 0.872 | [21] 0.677 | [22] 0.875 | [23] 0.59 | [25] 0.456 | [26] 0.519 | [31] 0.305 | [34] 0.878 | [35] 0.603 | [38] 0.733 | [40] 0.864 | [41] 0.506 | [42] 0.655 | [44] 0.563 | [46] 0.88 | [47] 0.719 | [48] 0.873 | [49] 0.894 | [51] 0.893 | [52] 0.55 | [53] 0.846 | [56] 0.866 | [59] 0.54 | [61] 0.883 | [62] 0.533 | [63] 0.449 | [64] 0.46 | [65] 0.893 | [66] 0.679 | [67] 0.894 | [70] 0.871 | [71] 0.86
inactive: [2] 0.921 | [3] 0.898 | [4] 0.913 | [5] 0.904 | [6] 0.906 | [7] 0.916 | [9] 0.904 | [11] 0.741 | [20] 0.904 | [24] 0.704 | [27] 0.637 | [28] 0.695 | [29] 0.643 | [30] 0.899 | [32] 0.951 | [33] 0.735 | [36] 0.545 | [37] 0.835 | [39] 0.784 | [43] 0.767 | [45] 0.704 | [50] 0.751 | [54] 0.902 | [55] 0.702 | [57] 0.709 | [58] 0.792 | [60] 0.647 | [68] 0.903 | [69] 0.918
